# Sampled rows, rich in hits. Any-hit rate of the full collection: about 2.4%.
# Pf Dd2 growth = blocks growth of Plasmodium falciparum Dd2 parasites; P. falciparum Dd2 growth, SYBR Green, 72 h; active compounds read low; activity change, % at 10 µM; 94,000 tested, 2.3% active; AID 1159554; in the data active means activity change below about -80%
# C diff growth = C. difficile growth inhibition | growth activity, negative = inhibition, % at 16 µg/mL (by protocol) | Clostridium difficile clinical isolate growth, OD600, 24 h; active compounds read low | 86,000 tested, 0.25% active;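 active means mean growth activity at or below -80% and every replicate also at or below -80%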;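 further: 0% = DMSO wells and -100% = levofloxacin 16 µg/mL wells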
# Starred values were filed as active, the others as inactive; . = no result shown; ! = not active in a repeat.
SMILES,Pf Dd2 growth,C diff growth
COC(=O)c1c2oc(c1C(=O)OC)C(=O)N[C@@H](Cc1ccccc1)Cn1cc(nn1)CNC(=O)[C@@H](Cc1ccccc1)NC(=O)N[C@@H](CO)CC2,.,-15.1
C[C@H](CO)N1C[C@H](C)[C@@H](CN(C)Cc2ccc(Oc3ccccc3)cc2)Oc2ccc(NC(=O)Nc3ccccc3)cc2CC1=O,-79.7,41.3
CO[C@H]1CN(C)C(=O)c2cc(NC(=O)c3ccccc3F)ccc2OC[C@H](C)N(C(=O)c2ccccc2F)C[C@H]1C,-86.7*,.
COc1ccc(C#Cc2cnc3c(c2)C(=O)N([C@H](C)CO)C[C@H](C)[C@H](CN(C)S(=O)(=O)c2cccc(F)c2)O3)cc1OC,-87.4*,17.0
CC(C)NC(=O)Nc1ccc2c(c1)CC(=O)N([C@@H](C)CO)C[C@H](C)[C@@H](CN(C)Cc1ccc(Cl)c(Cl)c1)O2,-16.4,19.0
COc1ccc2c3c(n(C)c2c1)[C@H](CO)N(CC1CC1)CC31CCN(C(=O)Nc2ccccc2)CC1,-64.9,3.2
Cc1ccc(S(=O)(=O)N[C@@H]2CC[C@@H](CCNC(=O)c3ccc4c(c3)OCO4)O[C@H]2CO)cc1,-7.8,2.5
C[C@H](CO)N1C[C@H](C)[C@H](CN(C)C(=O)Cc2ccccc2)OCc2ccccc2-c2c(n(C)c3ccccc23)C1=O,-72.9,-5.0
C[C@H](CO)N1C[C@H](C)[C@@H](CN(C)C(=O)Nc2ccc3c(c2)OCO3)Oc2ccc(NC(=O)Nc3ccc4c(c3)OCO4)cc2CC1=O,-47.7,4.3
Cc1ccc(-c2ccc3c(c2)O[C@H](CN(C)Cc2ccncc2)[C@H](C)CN([C@@H](C)CO)S3(=O)=O)cc1,-11.6,-8.9
Cc1ccc(S(=O)(=O)Nc2ccc3c(c2)C(=O)N([C@H](C)CO)C[C@@H](C)[C@@H](CN(C)C(=O)Nc2cccc4ccccc24)OCCCC[C@@H](C)O3)cc1,-86.1*,2.5
COc1ccc(CN(C)C[C@H]2OCCCC[C@H](C)Oc3ccc(NC(=O)Nc4ccc(C(F)(F)F)cc4)cc3C(=O)N([C@H](C)CO)C[C@@H]2C)cc1,-36.7,-32.9
Cc1noc(C)c1S(=O)(=O)Nc1ccc2c(c1)C(=O)N([C@@H](C)CO)C[C@@H](C)[C@@H](CN(C)C(=O)Nc1cccc3ccccc13)OCCCC[C@H](C)O2,-87.1*,12.5
C[C@H](CO)N1C[C@H](C)[C@@H](CN(C)C(=O)Cc2cccnc2)Oc2ncc(C#Cc3ccccc3F)cc2C1=O,-6.9,-3.3
O=C(C[C@@H]1CC[C@H]2[C@@H](COC[C@@H](O)CN2C(=O)Nc2ccc(C(F)(F)F)cc2)O1)NCCc1ccncc1,6.7,-14.9
COc1cccc(CN2[C@H](CO)[C@@H]3c4ccccc4N(C(=O)C4CC4)C[C@@H]32)c1,-5.8,-0.1
C[C@@H]1CN([C@@H](C)CO)S(=O)(=O)c2ccc(-c3ccc(C(=O)N(C)C)cc3)cc2O[C@H]1CN(C)Cc1ccc2c(c1)OCO2,-83.8*,-1.5
COc1cccc(-c2ccc([C@H]3[C@H](CO)N4C(=O)CN(C(=O)C5CC5)C[C@@H]34)cc2)c1,-4.1,-2.9
Cc1cccc(S(=O)(=O)N2C[C@@H]3N[C@H](C2)C3c2ccc(-c3ccncc3)cc2)c1 (stereo partly drawn),-80.0,-15.8
CO[C@H]1CN(C)C(=O)c2ccc(NC(=O)C3CC3)cc2OC[C@@H](C)N(C(=O)c2ccccn2)C[C@H]1C,19.3,.
COc1cccc(C#Cc2ccc([C@@H]3[C@H](C#N)N(C(=O)C4CCC4)[C@H]3CO)cc2)c1,-49.7,-7.9
C[C@H]1CN([C@@H](C)CO)C(=O)c2ccccc2-c2ccccc2CO[C@H]1CN(C)Cc1ccc(O)cc1,4.6,.
COc1ccc(C#Cc2cccc(-c3nc(C(=O)Nc4ccc(-c5ccccc5)cc4)cc4c3[C@@H](CCO)N(S(=O)C(C)(C)C)C4)c2)cc1OC (stereo partly drawn),-88.9*,-2.8
C[C@@H]1CCCCO[C@H](CN(C)CC2CCCCC2)[C@H](C)CN([C@H](C)CO)C(=O)c2cc(NC(=O)Nc3ccc(C(F)(F)F)cc3)ccc2O1,-77.6,-102.7*
COc1ccc(NC(=O)Nc2ccc3c(c2)CC(=O)N([C@H](C)CO)C[C@@H](C)[C@H](CN(C)S(=O)(=O)c2cn(C)cn2)O3)cc1,7.1,-4.8
SMILES,Pf Dd2 growth,C diff growth
C[C@H]1CN([C@@H](C)CO)C(=O)c2cc(/C=C/c3ccccc3)cnc2O[C@@H]1CN(C)C(=O)C1CC1,-36.4,.
COc1cccc(C#Cc2cnc3c(c2)C(=O)N([C@@H](C)CO)C[C@H](C)[C@H](CN(C)C(=O)C2CCCCC2)O3)c1,-82.6*,24.9
Cc1ccc(-c2ccc([C@@H]3[C@@H]4CN(Cc5ccccc5F)C[C@H]3N4)cc2)cc1,-86.8*,-100.9*
C[C@@H]1CCCCO[C@H](CN(C)C(=O)c2ccccc2)[C@@H](C)CN([C@H](C)CO)C(=O)c2cc(NC(=O)C3CCCCC3)ccc2O1,-43.8,-1.8
COc1cccc(C#Cc2ccc([C@H]3[C@@H](CO)N(C(=O)C4CCCC4)[C@H]3C#N)cc2)c1,-93.5*,-15.7
COc1ccc2c3c([nH]c2c1)[C@@H](CO)N(C)CC31CCN(C(=O)c2cccnc2)CC1,-12.3,3.1
C[C@@H]1CCCCO[C@@H](CN(C)CC2CCCCC2)[C@@H](C)CN([C@@H](C)CO)C(=O)c2cc(NC(=O)Nc3ccc(F)cc3)ccc2O1,-77.0,-3.2
Cc1noc(C)c1S(=O)(=O)N(C)C[C@H]1OCCCC[C@@H](C)Oc2ccc(NC(=O)Nc3cccc4ccccc34)cc2C(=O)N([C@H](C)CO)C[C@@H]1C,-17.5,-14.3
COCC(=O)N1CCC2(CC1)CN(Cc1ccccn1)[C@H](CO)c1[nH]c3cc(OC)ccc3c12,-8.8,-2.8
C[C@@H]1CCCCO[C@@H](CN(C)C(=O)Nc2ccc(C(F)(F)F)cc2)[C@@H](C)CN([C@H](C)CO)C(=O)c2cc(NC(=O)Nc3ccc(F)cc3)ccc2O1,-71.3,1.4
C[C@H]1CN([C@@H](C)CO)C(=O)c2cccc(NC(=O)c3ccncc3)c2O[C@H]1CN(C)C(=O)Nc1ccc(C(F)(F)F)cc1,-9.8,-2.3
COCC(=O)N1CC2(C1)CN(Cc1cc(F)ccc1F)[C@H](CO)c1[nH]c3cc(OC)ccc3c12,-87.2*,3.7
C[C@@H]1CN([C@@H](C)CO)C(=O)c2cc(NC(=O)CCC(F)(F)F)ccc2O[C@@H]1CN(C)Cc1ccc(Cl)c(Cl)c1,1.3,49.0
C[C@@H]1CCCCO[C@H](CN(C)S(=O)(=O)c2cccs2)[C@H](C)CN([C@H](C)CO)C(=O)c2cc(NC(=O)Nc3ccccc3)ccc2O1,.,2.9
Cc1cccc(S(=O)(=O)N2C[C@@H]3N[C@H](C2)C3c2ccc(-c3cccnc3)cc2)c1 (stereo partly drawn),-68.1,-15.3
C[C@@H]1CN([C@H](C)CO)C(=O)c2cc(NC(=O)Nc3ccccc3)ccc2O[C@@H](C)CCCCO[C@@H]1CN(C)Cc1ccc(C(F)(F)F)cc1,-84.7*,-0.5
C[C@@H]1CN([C@@H](C)CO)C(=O)Cc2cc(NC(=O)Cc3cn(C)c4ccccc34)ccc2O[C@@H]1CN(C)C(=O)Nc1ccc(F)cc1,-10.9,-0.3
C[C@@H]1CN([C@H](C)CO)C(=O)Cc2cc(NC(=O)Cc3cn(C)c4ccccc34)ccc2O[C@H]1CN(C)Cc1ccc(Cl)c(Cl)c1,-55.5,-5.9
COc1ccc2c3c([nH]c2c1)[C@@H](CO)N(Cc1cccnc1)CC31CCN(C(=O)CN(C)C)CC1,-66.9,5.7

# Source: PubChem BioAssay
